Shown are actives, neighbours in structure and some others; about 3.2% of the full set was active somewhere.
Sm TGR block: inhibitors of Schistosoma mansoni thioredoxin glutathione reductase; Q962Y6; purified TGR, DTNB reduction, TNB absorbance 405 nm; Potency, µM (doses to about 114 µM), hits mostly inhibitors; 360,000 tested, 3% active; further: nearly all actives have a fitted effect of over 60% in size
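Kinetic colorimetric format: TGR-catalysed, NADPH-driven DTNB reduction monitored via TNB absorbance. Enzyme dispensed at 20 nM; compound exposure 15 min at room temperature before reaction start.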
AMA1-RON2 inh: inhibitors of Plasmodium falciparum AMA1-RON2 interaction; Potency, µM (doses to about 58.2 µM), actives largely listed as inhibitors; AlphaScreen AMA1-biotinylated RON2 peptide binding; 360,000 tested, 0.2% active; further: nearly all actives have a fitted effect of over 45% in size
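AMA1 (3D7) with his tag at 25 nM final met compounds first, then biotinylated RON2 peptide at 25 nM; detection used donor plus acceptor beads, 10 µg/mL apiece, read by AlphaScreen after 30 min at room temperature.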
AmpC no deterg: blocks E. coli AmpC beta-lactamase in detergent-free assay. Potency, µM (highest dose often 57.1 µM), most hits filed as inhibitors. AID 485341. 330,000 tested, 0.52% active. P00811. AmpC nitrocefin hydrolysis, absorbance 480 nm, 0.0001% Triton; further: nearly all actives have a fitted effect of over 20% in size
Target sequence (P00811 whole entry, looked up): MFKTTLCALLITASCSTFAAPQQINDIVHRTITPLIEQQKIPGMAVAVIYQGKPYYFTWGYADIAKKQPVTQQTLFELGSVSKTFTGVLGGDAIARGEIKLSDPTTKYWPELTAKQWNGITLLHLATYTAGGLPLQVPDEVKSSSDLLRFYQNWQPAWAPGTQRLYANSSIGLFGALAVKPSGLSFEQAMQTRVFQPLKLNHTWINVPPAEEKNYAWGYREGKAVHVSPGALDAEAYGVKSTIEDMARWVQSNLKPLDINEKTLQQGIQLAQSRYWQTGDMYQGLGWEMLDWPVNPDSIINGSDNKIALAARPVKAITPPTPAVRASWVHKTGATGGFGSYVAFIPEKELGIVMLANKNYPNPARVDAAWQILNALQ
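AmpC (5.3 nM in the dispensed reagent) in 20 mM phosphate pH 7.0 with 0.01% (detergent screen) or 0.0001% Triton X-100 was preincubated with compounds for 15 min at room temperature. Nitrocefin was then added from an 800 uM solution, and hydrolysis was followed at 480 nm.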
RE007 growth inh: less growth of the S. pombe RE007 Vpr strain | S. pombe RE007 Vpr strain, BacTiter-Glo ATP luminescence, 24 h | Potency, µM (doses to about 92.2 µM), actives largely listed as inhibitors | 360,000 tested, 0.21% active; active means well fitted falling curve with a large enough effect; inconclusive means small, poorly fitted or top-dose-only effect; inactive means no such curve, though single readings can be large or run the other way; further: nearly all actives have a fitted effect of over 50% in size
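Fission yeast RE007 carrying one integrated HIV-1 vpr copy, seeded at OD 0.01 in PMG+AL medium with 23 nL pinned compound. Grown 24 h at 30 degrees; viability read by BacTiter-Glo luminescence after 5 min.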
AmpC inh detg: inhibitors of E. coli AmpC beta-lactamase with detergent; AID 485294; Potency, µM (doses to about 114 µM), actives largely listed as inhibitors; 370,000 tested, 0.041% active; P00811; AmpC hydrolysis of nitrocefin, absorbance 480 nm, 0.01% Triton; further: nearly all actives have a fitted effect of over 25% in size
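20 mM phosphate pH 7.0 + 0.01% (detergent screen) or 0.0001% Triton X-100; 5.3 nM AmpC reagent; cpd preinc 15 min RT; nitrocefin (800 uM stock) to start; A480 q20 s × 4 min; Activity was normalised to no-enzyme and no-compound control wells.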
Large screens that a line does not name were inactive. Unless noted, the call rests on the fitted dose curve; in most records, active means well fitted curve in the direction sought with a large enough effect; inconclusive means small, poorly fitted or top-dose-only effect, or another doubt; inactive means no such curve, though single readings can be large; an effect the other way counts as inactive or inconclusive.

Cc1ccc(NC(=O)CCS(=O)(=O)c2cccc3nonc23)c(C)c1	none (no result: AMA1-RON2 inh, AmpC no deterg, RE007 growth inh)
COc1ccc(CNC(=O)c2cc3c(=O)n4cccc(C)c4nc3s2)cc1	none (no result: AMA1-RON2 inh, AmpC no deterg, RE007 growth inh)
O=C1CC(N2CCN(c3ccc(F)cc3)CC2)C(=O)N1Cc1cccs1 (centres undefined)	Sm TGR block inconclusive
O=C(NCC(c1ccco1)S(=O)(=O)c1cccs1)c1c(F)cccc1F (centres undefined)	Sm TGR block 0.71µM (no result: AMA1-RON2 inh, AmpC no deterg, RE007 growth inh)
COc1ccc(NS(=O)(=O)c2ccc(NC(=S)NC(=O)c3ccc(F)cc3)cc2)nn1	Sm TGR block 45µM
Cc1cc(C)c2c(c1)NC(C(=O)O)C1CC=CC21 (centres undefined)	Sm TGR block 0.63µM, AMA1-RON2 inh inconclusive
CCOc1ccc(NC(=O)CN2CCN(CC(=O)Nc3ccc(C(N)=O)cc3)CC2)cc1	Sm TGR block inconclusive
COc1ccc([N+](=O)[O-])cc1N(CC(O)CN1CCOCC1)S(=O)(=O)c1ccccc1 (centres undefined)	none
Cc1ccc(/C=N/n2c(-c3cccnc3)n[nH]c2=S)o1	Sm TGR block 28µM
CCCCCCC(=O)Nc1cc2nc3c(nc2cc1C)c(=O)n(C)c(=O)n3C	none (no result: AMA1-RON2 inh, AmpC no deterg, RE007 growth inh)
O=C(/C=C/c1ccco1)N1CCN(S(=O)(=O)c2ccccc2)CC1	none (no result: Sm TGR block, AmpC inh detg)
O=C(COC(=O)/C=C/c1cccc(C(F)(F)F)c1)NCc1ccccc1	AmpC no deterg 7.9µM
COc1ccc(C2C(C(C)=O)=C(C)Nc3ncnn32)cc1 (centres undefined)	Sm TGR block 35µM
Cc1cc(C)cc(C(=O)Nc2ccc(N3CCCC3)cc2)c1	Sm TGR block inconclusive
Cc1ccc2c(c1)N(Cc1cccc(F)c1)C(=O)C(C)O2 (centres undefined)	none
CCOC(=O)N1CCc2c(sc3c2c(=O)n(-c2ccc(CC)cc2)c(=O)n3Cc2cc(C)ccc2C)C1	Sm TGR block inconclusive (no result: AMA1-RON2 inh, AmpC no deterg, RE007 growth inh)
CCCC1Nc2ccc(C(=O)O)cc2C2C=CCC12 (centres undefined)	Sm TGR block 40µM
COc1ccccc1NC(=O)c1ccc(NS(=O)(=O)c2cccc3cccnc23)cc1	AmpC no deterg 7.9µM
CCN(CC)S(=O)(=O)c1ccc2c(c1)N(CC(=O)N1CCN(c3ccc(OC)cc3)CC1)C(=O)CO2	none (no result: AMA1-RON2 inh, AmpC no deterg, RE007 growth inh)
CCc1nnc(NS(=O)(=O)c2ccc(NC(=S)NC(=O)c3ccc(F)cc3)cc2)s1	Sm TGR block 45µM
COCCn1c(C)cc(O)c(C(c2ccccc2Cl)N2CCN(c3ccccc3)CC2)c1=O (centres undefined)	Sm TGR block 3.2µM (no result: AMA1-RON2 inh, AmpC no deterg, RE007 growth inh)
COC(CN(C(=O)CCl)C(C(=O)NC1CCCC(C)C1C)c1ccc(C)cc1)OC (centres undefined)	Sm TGR block 40µM
C=CCn1c(SCC(=O)NCCCC)nc2scc(-c3ccco3)c2c1=O	Sm TGR block 14µM, AmpC inh detg inconclusive
COc1ccc(Oc2nc(SC)nc3ccccc23)cc1	AmpC no deterg 0.16µM
CCN(CC)c1ccc(/C=N/Nc2cccc(C)c2)c(O)c1	Sm TGR block 10µM, AMA1-RON2 inh inconclusive
Cc1ccc(C(=O)N/C(=C\c2ccccc2F)c2nc(=S)[nH][nH]2)cc1	AmpC no deterg 25.1µM
CCCCN(C(=O)C1CCC1)c1c(N)n(CCC)c(=O)[nH]c1=O	none
Cc1cc(C(c2nnnn2Cc2ccccc2)N2CCOCC2)c(C)n1-c1ccc2c(c1)OCO2 (centres undefined)	Sm TGR block 10µM
CC(NC(=O)Nc1ccccc1)C(c1cccs1)N1CCOCC1 (centres undefined)	AmpC inh detg inconclusive
O=C1CCC/C(=N/Nc2ccc(Cl)cc2)C1	Sm TGR block 13µM
Cc1cc2c(=O)n(Cc3ccco3)c(SCC(=O)c3ccc(Cl)s3)nc2s1	Sm TGR block inconclusive, AmpC no deterg 28µM
COc1ccc(Cn2c(=O)c3oc4ccccc4c3n(Cc3ccc(F)cc3)c2=O)cc1	none (no result: AMA1-RON2 inh, AmpC no deterg, RE007 growth inh)
O=C(NC1CCCCC1)C(c1cccnc1)N(C(=O)CCl)c1cccc(Cl)c1 (centres undefined)	Sm TGR block 4µM
O=C(CSc1ccc(-c2nc3ccccc3[nH]2)cn1)Nc1ccc2c(c1)OCCO2	AmpC no deterg 0.56µM
Cc1ccc(C)c(NC(=O)Cn2c(=O)n(CCCS(=O)(=O)C3CCCCC3)c(=O)c3ccccc32)c1	none (no result: AMA1-RON2 inh, AmpC no deterg, RE007 growth inh)
